OTUD3 block – inhibitors of human OTUD3 deubiquitinase. Q5T2D3. AID 1645858. 0.7% of 47,000 active. inhibition, % at 25 µM. purified OTUD3, Ub-rhodamine fluorescence, 2 h
Target sequence (Q5T2D3 whole entry, looked up): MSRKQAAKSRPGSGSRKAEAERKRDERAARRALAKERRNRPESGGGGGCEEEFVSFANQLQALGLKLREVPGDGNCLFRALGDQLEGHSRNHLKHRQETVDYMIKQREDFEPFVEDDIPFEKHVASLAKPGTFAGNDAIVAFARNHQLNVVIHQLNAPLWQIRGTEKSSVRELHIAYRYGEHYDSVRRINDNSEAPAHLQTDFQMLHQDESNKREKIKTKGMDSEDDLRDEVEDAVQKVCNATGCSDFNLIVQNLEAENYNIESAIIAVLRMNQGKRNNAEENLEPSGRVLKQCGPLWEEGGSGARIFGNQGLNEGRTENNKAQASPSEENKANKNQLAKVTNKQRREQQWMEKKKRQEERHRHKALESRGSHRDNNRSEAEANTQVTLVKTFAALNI
USP30 inh – blocks human USP30 ubiquitin-rhodamine cleavage | purified USP30, Ub-rhodamine cleavage fluorescence | Q70CQ3 | 5.3% of 47,000 active | inhibition, % at 25 µM
USP28 inh – blocks human USP28 ubiquitin-rhodamine cleavage | Q96RU2 | purified USP28, Ub-rhodamine cleavage fluorescence, 30 min | inhibition, % at 25 µM | 3% of 47,000 active
USP17 block – inhibitors of human USP17 deubiquitinase; 6.5% of 47,000 active; inhibition, % at 50 µM; A8MUK1; purified USP17, Ub-rhodamine cleavage fluorescence, 3 h; AID 1645855
Hits are given with their value; – = inactive; · = no result given. A selection: hits, their analogues and other compounds. The true share with any hit is near 12%. Rule as the data show it: active = inhibition above about 30%; inactive = the rest.

SMILES | OTUD3 block | USP30 inh | USP28 inh | USP17 block
O=C(NCCCN1CCCC1=O)c1ccc(N2CCCC2=O)cc1 | – | – | – | –
CC(=O)N1CCCC1c1ccnc(Nc2cc(C(F)(F)F)ccn2)n1 (stereo unspecified) | – | – | – | –
Cc1ccc(CC(=O)N2C[C@H]3N(C)C(=O)c4ccccc4C(=O)[C@@]3(C)C2)cc1 | – | – | – | –
Cn1c(SCC(=O)Nc2ccc3c(c2)OCCO3)nnc1-c1ccncc1 | – | – | 38.5 | –
Cc1noc(-c2cccc(=O)n2CC(=O)Nc2ccc(C)c(F)c2)n1 | – | 31 | – | –
NC1=NC2(CCC(c3ccccc3)CC2)n2c(nc3ccccc32)N1 (stereo unspecified) | – | – | – | –
Cn1ccc2c(cc(C(=O)NCCC3=CCCCC3)n2C)c1=O | – | – | 55 | –
CCOc1ccccc1N1CCN(Cc2nc3ccccc3c(=O)[nH]2)CC1 | – | – | – | –
C=C1NC(=O)c2c(sc(C(=O)OCC(=O)NC(C)CCc3ccccc3)c2C)N1 (stereo unspecified) | – | – | – | –
CCN(CC)S(=O)(=O)c1ccc(OC)c(Nc2nc(-c3ccccc3)nc3ccccc23)c1 | – | – | – | 39
COc1ccc(-c2nc3n(n2)C(c2cccc(O)c2)C2=C(CCCC2=O)N3)cc1 (stereo unspecified) | – | – | – | 51
CC1CCCN(C(=O)CN2CC3(CCOCC3)Oc3ccc(Cl)cc3C2=O)C1 (stereo unspecified) | – | – | – | –
COc1ccc(/C=C/C(=O)N2CCc3ccccc32)cc1S(=O)(=O)N1CCOCC1 | 53.9 | – | – | –
O=C(Cn1ncc2ccccc21)Nc1ccc(Br)cn1 | – | – | 39 | –
COc1ccc(S(=O)(=O)N2CCC3(CC2)OC(=O)Nc2ccccc23)cc1 | – | – | – | 63.6
Fc1ccc(NCc2nc3ccccc3n2Cc2ccccc2)cc1 | – | 42.5 | 33.4 | –
COc1cc(C2CC(=O)Nc3nc(-c4ccccc4)[nH]c(=O)c32)cc(OC)c1O (stereo unspecified) | 47 | 66 | 65 | 82
O=C(NCc1ccc(F)cc1)N1CCN(Cc2ccc3nccnc3c2)CC1 | – | – | – | –
O=C(O)/C=C\c1cn(-c2ccccc2)nc1-c1ccccc1 | – | – | – | –
COc1ccc2[nH]cc(S(=O)(=O)c3ccc(C#N)cc3)c(=O)c2c1 | – | – | – | 31
CSc1ncccc1C(=O)Nc1ccnn1Cc1ccccc1 | – | – | – | –
O=C1OC(C(=O)N2CCN(c3ccc(C(F)(F)F)cn3)CC2)Cc2ccccc21 (stereo unspecified) | – | – | – | 42.5
CCc1nnc(NC(=O)Cn2ncc3ccccc32)s1 | – | – | – | –
CCn1ccc2c(cc(C(=O)Nc3cccc(OC)c3)n2C)c1=O | – | – | 83 | –
O=c1ccc(-c2nnc3c4ccccc4c(Cc4ccccc4)nn23)n[nH]1 | – | – | – | –
SMILES | OTUD3 block | USP30 inh | USP28 inh | USP17 block
Cc1ccc(CNC(=O)c2cc(-c3ccccc3)nn2-c2ccccc2)cc1 | – | 34 | – | –
NC(=O)c1nnn(-c2ccc(NC(=O)c3ccc(F)c(F)c3)cc2)n1 | – | – | – | 63.6
Cc1ccc(-n2cc(C(=O)NCc3cccnc3)nn2)cc1C | – | 66 | – | ·
COc1ccc(Cl)cc1-c1nc(-c2cccnc2)no1 | – | – | – | 35
O=C(COc1coc(CN2CCc3ccccc3C2)cc1=O)Nc1ccc(F)cc1 | – | – | – | –
O=c1c2ccccc2c(-c2nc(-c3ccncc3)no2)cn1-c1ccccc1 | – | – | – | 73
CC1=C[C@H]2N(c3ccccc31)[C@H](C(=O)C(C)(C)C)[C@@H](C(=O)c1ccco1)[C@]21C(=O)Nc2ccccc21 | – | – | – | –

Assay outcomes: PubChem BioAssay, Buhrlage Lab, Dana-Farber Cancer Institute and Novartis Institutes for BioMedical Research (Cambridge, Mass)
